Measurements taken from PubChem BioAssay.
For some assays here: Entries with a potency or affinity are not part of this list. The source made the active and inactive calls. Unless noted, how the calls were made is not given here.

What was measured:
[1] = antimalarial activity against Dd2 strain (AID 2302;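 active means growth inhibition above 50% at the single 2 µM test dose, taken to imply half-maximal potency below 2 µM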;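 further: 0% = DMSO untreated growth and 100% = chloroquine plus artemisinin killed control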); conditions: P. falciparum Dd2 in RBCs, LDH growth readout, 72 h; at 2 µM; hits give high values
[2] = human hepatoma cell viability loss – ATP luminescence, cytotoxicity control for P. falciparum antimalarial project, primary screen (AID 2303;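 active means inhibition above 50%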;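 further: 0% = DMSO wells and 100% = digitonin-killed cells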); conditions: HepG2 viability, 24-48 h, at 10 µM, hits give high values
[3] = target: L-lactate dehydrogenase (Plasmodium falciparum (isolate CDC / Honduras)) (UniProt Q27743); experiment: PfLDH activity inhibition – cell lysate, 3D7 strain, counter-screen for P. falciparum growth inhibition project (AID 2304);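 further: 0% = vehicle and 100% = reference inhibitor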; conditions: P. falciparum 3D7 crude extract, LDH APAD/NBT absorbance; at 2 µM; hits give high values
[4] = inhibition of 3D7 malaria parasite growth – strain 3D7 (AID 2306);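 further: 0% = DMSO wells and 100% = chloroquine plus artemisinin control wells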; conditions: P. falciparum 3D7 erythrocytic growth, LDH absorbance, 72 h; at 2 µM; hits give high values
[5] = target: Calcium-dependent protein kinase 1 (Plasmodium falciparum (isolate 3D7)) (UniProt P62344); experiment: PfCDPK1 kinase inhibitors, biochemical, TCAMS library (AID 1159585; cut-off not given, nearly all actives have IC50 up to about 0.98 µM;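 further: inhibitors leave more ATP so luminescence rises with inhibition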); conditions: recombinant PfCDPK1, Kinase-Glo ATP depletion luminescence
[6] = target: Plasmodium falciparum protein kinase 6 (PK6, PF3D7_1337100) (UniProt Q8IDW1); experiment: PfPK6 kinase inhibitors, biochemical, TCAMS library (AID 1159586); conditions: recombinant PfPK6, Kinase-Glo ATP depletion luminescence
[7] = target: Protein kinase 7 (PK7), Plasmodium falciparum 3D7 (PF3D7_0213400) (UniProt Q7YTF7); experiment: inhibition of Plasmodium PK7 catalytic activity – biochemical, TCAMS antimalarial set, Kinase-Glo luminescence (AID 1159587); conditions: recombinant PfPK7, Kinase-Glo ATP depletion luminescence
[8] = target: Calcium-dependent protein kinase 4 (Plasmodium falciparum (isolate 3D7)) (UniProt Q8IBS5); experiment: PfCDPK4 kinase inhibitors, biochemical, TCAMS library (AID 1159588; cut-off not given, nearly all actives have IC50 up to about 0.91 µM); conditions: recombinant PfCDPK4, Kinase-Glo ATP depletion luminescence
Sequence of Calcium-dependent protein kinase 4 (Plasmodium falciparum (isolate 3D7)) (Q8IBS5 whole entry, looked up): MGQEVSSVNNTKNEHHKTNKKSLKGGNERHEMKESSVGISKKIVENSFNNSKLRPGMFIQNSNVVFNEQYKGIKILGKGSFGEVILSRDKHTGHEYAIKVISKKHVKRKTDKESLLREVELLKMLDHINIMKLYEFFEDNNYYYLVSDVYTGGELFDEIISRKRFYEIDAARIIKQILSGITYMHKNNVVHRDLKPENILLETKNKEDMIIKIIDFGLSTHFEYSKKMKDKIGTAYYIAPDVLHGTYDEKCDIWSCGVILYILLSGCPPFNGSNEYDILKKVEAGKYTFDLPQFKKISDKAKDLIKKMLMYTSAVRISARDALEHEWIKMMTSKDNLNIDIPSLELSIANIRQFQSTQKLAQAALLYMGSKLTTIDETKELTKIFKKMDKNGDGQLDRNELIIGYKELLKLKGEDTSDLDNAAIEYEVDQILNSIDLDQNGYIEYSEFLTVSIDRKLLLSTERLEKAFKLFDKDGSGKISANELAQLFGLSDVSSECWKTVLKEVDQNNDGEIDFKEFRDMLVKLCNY

Sequence of Calcium-dependent protein kinase 1 (Plasmodium falciparum (isolate 3D7)) (P62344 whole entry, looked up): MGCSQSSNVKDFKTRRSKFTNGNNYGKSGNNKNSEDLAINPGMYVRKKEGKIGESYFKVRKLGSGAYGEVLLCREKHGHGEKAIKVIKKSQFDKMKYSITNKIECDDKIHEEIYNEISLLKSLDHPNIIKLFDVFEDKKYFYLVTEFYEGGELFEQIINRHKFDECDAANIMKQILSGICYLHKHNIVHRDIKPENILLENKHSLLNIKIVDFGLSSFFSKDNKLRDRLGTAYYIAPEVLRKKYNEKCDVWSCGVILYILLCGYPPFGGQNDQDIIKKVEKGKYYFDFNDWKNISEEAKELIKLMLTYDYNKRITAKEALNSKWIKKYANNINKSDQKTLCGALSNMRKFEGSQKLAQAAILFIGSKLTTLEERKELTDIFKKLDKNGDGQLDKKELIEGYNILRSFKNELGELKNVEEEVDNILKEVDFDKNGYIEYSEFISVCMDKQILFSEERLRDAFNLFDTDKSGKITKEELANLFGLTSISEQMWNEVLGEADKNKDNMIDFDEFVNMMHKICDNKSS
Sequence of Protein kinase 7 (PK7), Plasmodium falciparum 3D7 (PF3D7_0213400) (Q7YTF7 1-343): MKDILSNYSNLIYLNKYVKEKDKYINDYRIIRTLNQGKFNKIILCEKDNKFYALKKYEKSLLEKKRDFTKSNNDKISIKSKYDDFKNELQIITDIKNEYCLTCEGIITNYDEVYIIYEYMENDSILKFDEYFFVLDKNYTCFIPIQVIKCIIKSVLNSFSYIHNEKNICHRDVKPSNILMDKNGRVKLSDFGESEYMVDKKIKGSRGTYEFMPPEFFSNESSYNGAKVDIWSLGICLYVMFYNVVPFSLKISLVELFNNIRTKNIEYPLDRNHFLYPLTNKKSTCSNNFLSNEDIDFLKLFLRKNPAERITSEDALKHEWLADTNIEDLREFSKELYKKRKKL
Sequence of Plasmodium falciparum protein kinase 6 (PK6, PF3D7_1337100) (Q8IDW1 1-305): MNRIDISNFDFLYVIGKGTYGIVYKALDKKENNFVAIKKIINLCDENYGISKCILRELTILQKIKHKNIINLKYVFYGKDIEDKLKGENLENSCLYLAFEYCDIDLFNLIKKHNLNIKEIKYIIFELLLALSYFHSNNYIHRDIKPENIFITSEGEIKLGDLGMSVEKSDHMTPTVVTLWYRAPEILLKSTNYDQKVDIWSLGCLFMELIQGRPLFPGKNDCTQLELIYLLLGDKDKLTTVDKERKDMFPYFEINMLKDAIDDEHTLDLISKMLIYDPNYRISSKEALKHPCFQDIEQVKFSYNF
Sequence of L-lactate dehydrogenase (Plasmodium falciparum (isolate CDC / Honduras)) (Q27743 whole entry, looked up): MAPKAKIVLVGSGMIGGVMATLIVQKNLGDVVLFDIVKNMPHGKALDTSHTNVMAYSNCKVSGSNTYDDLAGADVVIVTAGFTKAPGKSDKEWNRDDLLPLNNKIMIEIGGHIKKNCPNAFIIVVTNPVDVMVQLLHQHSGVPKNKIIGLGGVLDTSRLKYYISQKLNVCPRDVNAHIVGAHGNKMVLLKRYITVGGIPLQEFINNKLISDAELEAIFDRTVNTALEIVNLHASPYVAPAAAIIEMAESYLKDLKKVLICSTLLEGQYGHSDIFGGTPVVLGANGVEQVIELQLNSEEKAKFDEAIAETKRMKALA

FC(F)(F)c1ccc(Nc2nnnc3ccccc23)cc1
inactive: inhibition [2] 3% | inhibition [3] -6% | outcome [5] | outcome [6] | outcome [7] | outcome [8]
active: growth inhibition [1] 82% | growth inhibition [4] 90%

CC1=C(C(=O)Nc2cc3cn[nH]c3cc2F)C(c2ccc(Cl)c(NS(C)(=O)=O)c2)CC(=O)N1 (stereo not given)
active: growth inhibition [1] 98% | growth inhibition [4] 88%
inactive: inhibition [2] 2% | inhibition [3] -1% | outcome [5] | outcome [6] | outcome [7] | outcome [8]

CCC(C)NC(=O)Cn1c2ncccc2c(=O)n1-c1ccc(C)cc1 (stereo not given)
active: growth inhibition [1] 63% | growth inhibition [4] 95%
inactive: inhibition [2] 4% | inhibition [3] 4% | outcome [5] | outcome [6] | outcome [7] | outcome [8]

CCOC(=O)c1cn(CC)c2cc(N3CCCCCC3)c(F)cc2c1=O
active: growth inhibition [1] 89% | growth inhibition [4] 94%
inactive: inhibition [2] -2% | inhibition [3] 3% | outcome [5] | outcome [6] | outcome [7] | outcome [8]

CCC(C)CN1C(=O)C(c2ccccc2)(c2ccccc2)N=C1N (stereo not given)
active: growth inhibition [1] 79% | growth inhibition [4] 98%
inactive: inhibition [2] 11% | inhibition [3] 4% | outcome [5] | outcome [6] | outcome [7] | outcome [8]

CC(C)c1cccc(OCC2CCN(c3ccc(C(=O)Nc4ccccc4)cn3)CC2)c1
active: growth inhibition [1] 90% | growth inhibition [4] 95%
inactive: inhibition [2] 9% | inhibition [3] 4% | outcome [5] | outcome [6] | outcome [7] | outcome [8]

CC(=O)N1N=C(c2[nH]c3ccc(Br)cc3c2C)OC1c1ccccc1 (stereo not given)
inactive: inhibition [2] 8% | inhibition [3] 0% | outcome [5] | outcome [6] | outcome [7] | outcome [8]
active: growth inhibition [1] 68% | growth inhibition [4] 86%

COC(=O)C(C)(C)Cc1c(SC(C)(C)C)c2cc(C(C)C)ccc2n1Cc1ccc(Cl)cc1
inactive: inhibition [2] -9% | inhibition [3] 0% | outcome [5] | outcome [6] | outcome [7] | outcome [8]
active: growth inhibition [1] 96% | growth inhibition [4] 96%

COc1ccc(CNCc2ccc(-c3ccc(-c4nc5ccc(C(F)(F)F)cc5[nH]4)s3)cc2)cc1
active: growth inhibition [1] 98% | growth inhibition [4] 100%
inactive: inhibition [2] 38% | inhibition [3] -1% | outcome [5] | outcome [6] | outcome [7] | outcome [8]

Oc1ccc2[nH]c(-c3cccc(F)c3)nc2c1CN1CCC(N2CCCC2)CC1
inactive: inhibition [2] 0% | inhibition [3] -6% | outcome [5] | outcome [6] | outcome [7] | outcome [8]
active: growth inhibition [1] 54% | growth inhibition [4] 100%

CC[C@H](NC(=O)c1c(CC2CCN(CC(C)=O)CC2)c(-c2ccccc2)nc2ccccc12)c1ccccc1
active: growth inhibition [1] 96% | growth inhibition [4] 97%
inactive: inhibition [2] 7% | inhibition [3] 3% | outcome [5] | outcome [6] | outcome [7] | outcome [8]

CN1CCN(CCCN(Cc2ccc(-c3cccc(CNCc4ccc5c(c4)OCO5)c3)cc2)C(=O)CCC2CCCC2)CC1
inactive: inhibition [2] 24% | inhibition [3] -5% | outcome [5] | outcome [6] | outcome [7] | outcome [8]
active: growth inhibition [1] 85% | growth inhibition [4] 92%

COc1cc(C(=O)NC2CC(C)(C)N(C)C(C)(C)C2)ccc1-c1nc2cc(Cl)c(Cl)cc2[nH]1
active: growth inhibition [1] 99% | inhibition [2] 69% | growth inhibition [4] 100%
inactive: inhibition [3] 5% | outcome [5] | outcome [6] | outcome [7] | outcome [8]

Cc1cccc2[nH]c(-c3cccc(-c4cccc(NC(=O)Cc5cnc[nH]5)c4)c3)nc12
active: growth inhibition [1] 100% | growth inhibition [4] 102%
inactive: inhibition [2] 32% | inhibition [3] -4% | outcome [5] | outcome [6] | outcome [7] | outcome [8]

COc1cc2nc(N(C)Cc3cc4c(Cl)cccc4s3)nc(N)c2cc1OC
active: growth inhibition [4] 90%
inactive: growth inhibition [1] 27% | inhibition [2] 32% | inhibition [3] 4% | outcome [5] | outcome [6] | outcome [7] | outcome [8]

CCN(CC)c1nc(N)c2c(N)nc3c(c2c1C#N)C(=O)CN3Cc1ccccc1
active: growth inhibition [1] 96% | growth inhibition [4] 96%
inactive: inhibition [2] 26% | inhibition [3] -3% | outcome [5] | outcome [6] | outcome [7] | outcome [8]

CC(C)c1sc(-c2ccc(C(C)(C)C)cc2)nc1C(=O)NCCCN1CCCC1=O
inactive: inhibition [2] -2% | inhibition [3] 1% | outcome [5] | outcome [6] | outcome [7] | outcome [8]
active: growth inhibition [1] 92% | growth inhibition [4] 96%

CCCC1N=C(N)N=C(N)N1c1ccc(CC)cc1 (stereo not given)
active: growth inhibition [4] 94%
inactive: growth inhibition [1] 4% | inhibition [2] 11% | inhibition [3] 1% | outcome [5] | outcome [6] | outcome [7] | outcome [8]

COc1cccc(-c2cc(C(F)(F)F)n3ncc(C(=O)Nc4cc(C)ccc4O)c3n2)c1
active: growth inhibition [1] 99% | growth inhibition [4] 98%
inactive: inhibition [2] -4% | inhibition [3] 3% | outcome [5] | outcome [6] | outcome [7] | outcome [8]

O=S(=O)(Nc1cccc(CCN2CCC(N3CCCCC3)CC2)c1)c1cccc2cccnc12
inactive: growth inhibition [1] 17% | inhibition [2] 0% | inhibition [3] 1% | outcome [5] | outcome [6] | outcome [7] | outcome [8]
active: growth inhibition [4] 98%

Cc1sc(NC(=O)c2ccc([N+](=O)[O-])cc2Cl)c(C(N)=O)c1C
active: growth inhibition [4] 94%
inactive: growth inhibition [1] 2% | inhibition [2] 2% | inhibition [3] 1% | outcome [5] | outcome [6] | outcome [7] | outcome [8]

COc1ccc(CN2CCN(Cc3cc(Cl)ccc3O)CC2CCO)c(C)c1C (stereo not given)
inactive: inhibition [2] 1% | inhibition [3] 3% | outcome [5] | outcome [6] | outcome [7] | outcome [8]
active: growth inhibition [1] 76% | growth inhibition [4] 94%

COc1ccc(CN2CCC(CNCCc3c(Cl)cccc3Cl)CC2)cc1
inactive: inhibition [2] 45% | inhibition [3] -11% | outcome [5] | outcome [6] | outcome [7] | outcome [8]
active: growth inhibition [1] 69% | growth inhibition [4] 98%

O=C(NNC(=O)c1ccc(CCN2CCC(c3nc(COCC(F)(F)F)c(-c4ccc(F)cc4)o3)CC2)cc1)Nc1ccc(Oc2ccccc2)cc1
inactive: inhibition [2] 38% | inhibition [3] 4% | outcome [5] | outcome [6] | outcome [7] | outcome [8]
active: growth inhibition [1] 89% | growth inhibition [4] 102%

O=C(Nc1nc(-c2ccccn2)cs1)c1ccc(S(=O)(=O)N2CCc3ccccc32)cc1
inactive: growth inhibition [1] 15% | inhibition [2] 47% | inhibition [3] 2% | outcome [5] | outcome [6] | outcome [7] | outcome [8]
active: growth inhibition [4] 89%

COc1cccc2cc(C(=O)N[C@@H](CC(C)C)C(=O)N[C@H](/C=N/NC(=O)OC(C)(C)C)CC(C)C)oc12
active: growth inhibition [1] 57% | growth inhibition [4] 88%
inactive: inhibition [2] 8% | inhibition [3] -2% | outcome [5] | outcome [6] | outcome [7] | outcome [8]

COc1ccc(Cl)cc1N1CCN(CCCNC(=O)c2ccc(-c3nc4ccncc4[nH]3)c(Br)c2)CC1
inactive: growth inhibition [1] 15% | inhibition [2] 5% | inhibition [3] 4% | outcome [5] | outcome [6] | outcome [7] | outcome [8]
active: growth inhibition [4] 86%

O=C(Nc1cccc(C(F)(F)F)c1)c1ccc(S(=O)(=O)NC2CCN(CC3CCCCC3)CC2)cc1
inactive: growth inhibition [1] -3% | inhibition [2] 25% | inhibition [3] 0% | outcome [5] | outcome [6] | outcome [7] | outcome [8]
active: growth inhibition [4] 83%

O=C(C=Cc1ccc(Cl)c(Cl)c1)NCCCCCN1CCC(CCCNS(=O)(=O)c2ccc(F)cc2)CC1
active: inhibition [2] 52% | growth inhibition [4] 93%
inactive: growth inhibition [1] 20% | inhibition [3] 4% | outcome [5] | outcome [6] | outcome [7] | outcome [8]

COc1cc2c(cc1OC)C(C(=O)Nc1cc(OC)c(OC)c(OC)c1)C(c1ccc(SC)cc1)N(C)C2=O (stereo not given)
active: growth inhibition [1] 64% | growth inhibition [4] 97%
inactive: inhibition [2] 14% | inhibition [3] 2% | outcome [5] | outcome [6] | outcome [7] | outcome [8]

CC(C(=O)N1CCCC1)N1CCN(C(c2ccccc2)c2ccccc2)CC1 (stereo not given)
inactive: inhibition [2] -2% | inhibition [3] 3% | outcome [5] | outcome [6] | outcome [7] | outcome [8]
active: growth inhibition [1] 56% | growth inhibition [4] 82%

O=C(/C=C/c1ccc(Cl)c(Cl)c1)NCCCCCN1CCC(C(=O)Nc2ccc(Cl)cc2)CC1
active: growth inhibition [4] 100%
inactive: growth inhibition [1] -1% | inhibition [2] 42% | inhibition [3] 8% | outcome [5] | outcome [6] | outcome [7] | outcome [8]

Cc1cccc2[nH]c(-c3cccc(-c4ccc(CN5CCC(C(N)=O)CC5)cc4)c3)nc12
inactive: growth inhibition [1] 9% | inhibition [2] -1% | inhibition [3] 4% | outcome [5] | outcome [6] | outcome [7] | outcome [8]
active: growth inhibition [4] 89%

O=C(NCCc1cccc(Cl)c1Cl)c1ccc(N2CCN(c3ccncc3)CC2)nc1
active: growth inhibition [1] 79% | growth inhibition [4] 101%
inactive: inhibition [2] 38% | inhibition [3] 2% | outcome [5] | outcome [6] | outcome [7] | outcome [8]

N#Cc1cc(C(=O)c2cc(Cl)ccc2O)cn(-c2cccc(C(F)(F)F)c2)c1=O
active: growth inhibition [4] 87%
inactive: growth inhibition [1] 7% | inhibition [2] -1% | inhibition [3] -2% | outcome [5] | outcome [6] | outcome [7] | outcome [8]

c1ccc(CNc2nc(NCCc3cnc[nH]3)nc(N3CCCC4CCCCC43)n2)cc1 (stereo not given)
active: growth inhibition [1] 100% | growth inhibition [4] 98%
inactive: inhibition [2] -6% | inhibition [3] -3% | outcome [5] | outcome [6] | outcome [7] | outcome [8]

Cc1cccc2[nH]c(-c3cccc(-c4cccc(NC(=O)c5ccc(C(N)=O)cc5)c4)c3)nc12
active: growth inhibition [4] 101%
inactive: growth inhibition [1] 34% | inhibition [2] 25% | inhibition [3] 0% | outcome [5] | outcome [6] | outcome [7] | outcome [8]

c1ccc(C23N=C(Nc4nc5ccccc5[nH]4)NC2(c2ccccc2)NC(Nc2nc4ccccc4[nH]2)=N3)cc1 (stereo not given)
active: growth inhibition [1] 89% | growth inhibition [4] 97%
inactive: inhibition [2] 2% | inhibition [3] 3% | outcome [5] | outcome [6] | outcome [7] | outcome [8]

O=C(Nc1cccc(Cl)c1)c1cnc(N2CCN(c3ccncc3)CC2)c(Cl)c1
active: growth inhibition [1] 97% | inhibition [2] 54% | growth inhibition [4] 101%
inactive: inhibition [3] 4% | outcome [5] | outcome [6] | outcome [7] | outcome [8]

Cc1ccc(NC(=O)c2ccc3ncccc3c2)cc1OC1CCN(Cc2ccsc2)C1 (stereo not given)
inactive: growth inhibition [1] 49% | inhibition [2] 5% | inhibition [3] -3% | outcome [5] | outcome [6] | outcome [7] | outcome [8]
active: growth inhibition [4] 88%
